Data on 20 compounds can be found in ChEMBL document CHEMBL3988442, “University of Dundee, Small-Polar-MMV Screening Library” (2021).

Measured potencies and affinities stand elsewhere.

This test deals with Protein translocase subunit SecA (Escherichia coli (strain K12)) (UniProt P10408). Description: Assay to Identify E. coli SecA ATPase Inhibitors. Type of test: functional. The arrangement: scale not given: direction of the effect not stated beside the values. Conditions: 30 µM.
Chain of Protein translocase subunit SecA (Escherichia coli (strain K12)) (P10408 whole entry): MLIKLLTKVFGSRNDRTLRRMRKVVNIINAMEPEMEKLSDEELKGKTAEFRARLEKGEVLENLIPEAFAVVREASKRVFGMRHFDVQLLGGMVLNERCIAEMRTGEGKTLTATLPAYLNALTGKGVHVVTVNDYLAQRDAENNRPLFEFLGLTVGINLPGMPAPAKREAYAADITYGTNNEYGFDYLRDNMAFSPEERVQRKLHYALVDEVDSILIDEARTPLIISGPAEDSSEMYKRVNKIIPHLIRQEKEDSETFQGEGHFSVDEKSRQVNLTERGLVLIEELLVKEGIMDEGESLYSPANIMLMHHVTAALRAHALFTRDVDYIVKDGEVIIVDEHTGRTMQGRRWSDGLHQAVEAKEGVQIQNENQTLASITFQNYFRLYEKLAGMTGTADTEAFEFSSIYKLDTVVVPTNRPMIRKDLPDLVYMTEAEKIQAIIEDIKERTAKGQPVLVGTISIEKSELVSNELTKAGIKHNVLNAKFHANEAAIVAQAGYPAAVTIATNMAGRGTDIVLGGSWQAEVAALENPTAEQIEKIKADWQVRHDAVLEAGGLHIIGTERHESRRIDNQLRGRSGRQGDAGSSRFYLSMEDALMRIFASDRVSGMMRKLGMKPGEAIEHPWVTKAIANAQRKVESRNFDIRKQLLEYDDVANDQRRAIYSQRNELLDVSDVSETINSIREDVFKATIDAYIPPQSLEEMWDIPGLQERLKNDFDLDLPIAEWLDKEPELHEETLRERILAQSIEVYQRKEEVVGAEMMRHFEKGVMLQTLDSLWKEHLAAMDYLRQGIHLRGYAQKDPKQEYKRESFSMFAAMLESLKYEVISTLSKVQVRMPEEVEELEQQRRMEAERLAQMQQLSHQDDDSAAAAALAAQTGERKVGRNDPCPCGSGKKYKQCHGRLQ
With `O=C(c1cccc(Cn2ccnc2)c1)N1CCCC(n2ccnc2)C1` (stereo not given), the Percent Effect is -0.331%.

For `O=C(COc1ccc(C(F)(F)F)cc1)NS(=O)(=O)c1cccnc1`, the Percent Effect was -0.269%.

For the compound `NS(=O)(=O)N1CCc2ccc(NC(=O)Cc3ccc(F)cc3)cc21`, the Percent Effect is -2.62%.

Take `Cc1ccc(CC2CCCN2CC(=O)NCc2cccnc2)cc1` (stereo not given): the Percent Effect is -4.01%.

As for `CN(C)CC1CSCCCN1C(=O)Nc1ccc(C(C)(C)C)cc1` (stereo not given), the Percent Effect was -1.39%.

`CC(CNC(=O)c1ccc(Cl)cc1I)N1CCCC1` (stereo not given): the Percent Effect is -0.489%.

Consider `Cc1ncsc1C(=O)N(C)Cc1cccc(Cl)c1`, for which the Percent Effect is 0.989%.

With `COc1ccc(C2C3=C(COC3=O)Nc3[nH]nc(C)c32)cc1OC` (stereo not given), the Percent Effect came out at 2.08%.

Take `COCCN1CCc2cc(C(=O)N(C)C)c(NC(C)C)nc2CC1`: the Percent Effect is -0.676%.

On to `CCCC(=O)N1CCC(O)(Cn2c(CC)nc3ccccc3c2=O)CC1`, for which the Percent Effect was -1.08%.

On to `CCc1nnsc1C(=O)NC1CCN(c2ccccn2)CC1`, for which the Percent Effect was -1.79%.

`Cc1ccc(CN2CC(C(=O)Nc3ccccc3)C3(CCOCC3)C2)s1` (stereo not given): the Percent Effect is -2.15%.

Take `COc1cccc(CC2CN(C3CCN(C(C)=O)CC3)CCO2)c1` (stereo not given): the Percent Effect was -1.38%.

In the case of `CCOCCCC(=O)NCCC(=O)N1CCN(c2ccccn2)CC1`, the Percent Effect was -3.47%.

On to `Cc1nc(CN2CCc3cncnc3C2)oc1C`, for which the Percent Effect is -0.217%.

On to `Cc1csc(N2CCN(C(=O)Cc3ccsc3)CC2)n1`, for which the Percent Effect was -6.47%.

With `COc1ncccc1C(=O)N1CCN(C(=O)Cc2ccccn2)CC1`, the Percent Effect is -1.65%.

With `Cc1cc(-c2nnc(SCC(=O)O)n2C(C)c2ccccc2)nn1C` (stereo not given), the Percent Effect is -4.08%.

For `Cc1ccccc1CSCCn1nc2ccccn2c1=O`, the Percent Effect was -1.42%.

Take `Fc1cccc(-n2ccc(CN3CCCCC3Cn3cncn3)n2)c1` (stereo not given): the Percent Effect was -3.79%.
